From PubChem BioAssay AID1159580 (chemical genetic matrix, 2015)
Values joined by “and” are separate entries in the source; they are usually repeats but may differ in a detail not shown here. Equal values may be shown once. Out of some 5,500 compounds screened, about 2,000 (36%) were called active. About 18% were inconclusive and are not listed. No stated cut-off is given here; in the data, active means normalized growth mostly below about 0.91 (no sharp cut-off); inconclusive means no clear call, values can overlap the other calls; inactive means mostly above about 0.92. The list shows a part of the results.

Test: chemical genetic growth profiling, strain panel (AID 1159580);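 further: tested at 20 µM; growth read once vehicle control cultures reached saturation at 30 °C; 1 = growth at the plate median or of vehicle wells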
Details: S. cerevisiae deletion strains, growth OD

Measured: normalized growth

Cc1ccc(S(=O)(=O)NC(=O)NN2CC3CCCC3C2)cc1 (configuration not stated)
inactive: locus YAL013W, strain DEP1, stronger effect = lower value 1.01 | locus YAL021C, strain ccr4, stronger effect = lower value 0.996 | locus YAL026C, strain drs2, stronger effect = lower value 0.979 | locus YAL030W, strain snc1, stronger effect = lower value 0.982 | locus YBL061C, strain skt5, stronger effect = lower value 0.981 | locus YBR009C, strain hhf1, stronger effect = lower value 0.976 | locus YBR021W, strain FUR4, stronger effect = lower value 1.01 | locus YBR023C, strain chs3, stronger effect = lower value 0.973 | locus YBR171W, strain sec66, stronger effect = lower value 0.995 | locus YBR229C, strain ROT2, stronger effect = lower value 1.01 | locus YBR231C, strain swc5, stronger effect = lower value 0.984 | locus YBR279W, strain paf1, stronger effect = lower value 0.987 | locus YCL011C, strain gbp2, stronger effect = lower value 0.961 | locus YCL016C, strain dcc1, stronger effect = lower value 0.98 | locus YCL029C, strain bik1, stronger effect = lower value 1.01 | locus YCL069W, strain vba3, stronger effect = lower value 0.993 | locus YCR088W, strain abp1, stronger effect = lower value 0.972 | locus YDL005C, strain med2, stronger effect = lower value 0.98 | locus YDL035C, strain GPR1, stronger effect = lower value 0.946 | locus YDL040C, strain nat1, stronger effect = lower value 0.984 | locus YDL074C, strain BRE1, stronger effect = lower value 1.01 | locus YDL101C, strain DUN1, stronger effect = lower value 1.02 | locus YDL134C, strain PPH21, stronger effect = lower value 0.962 | locus YDL185W, strain tfp1, stronger effect = lower value 1.02 | locus YDL192W, strain arf1, stronger effect = lower value 1.01 | locus YDR001C, strain nth1, stronger effect = lower value 0.968 | locus YDR069C, strain doa4, stronger effect = lower value 0.99 | locus YDR101C, strain arx1, stronger effect = lower value 1 | locus YDR137W, strain rgp1, stronger effect = lower value 0.89 | locus YDR159W, strain sac3, stronger effect = lower value 0.991 | locus YDR162C, strain NBP2, stronger effect = lower value 0.994 | locus YDR195W, strain ref2 0.975 | locus YDR297W, strain sur2, stronger effect = lower value 0.975 | locus YDR318W, strain mcm21, stronger effect = lower value 1.01 | locus YDR334W, strain swr1, stronger effect = lower value 0.959 | locus YDR335W, strain msn5, stronger effect = lower value 0.979 | locus YDR388W, stronger effect = lower value 1.01 | locus YDR392W, strain spt3, stronger effect = lower value 0.974 | locus YDR502C, strain sam2, stronger effect = lower value 0.997 | locus YEL003W, strain gim4, stronger effect = lower value 0.968 | locus YEL037C, strain rad23, stronger effect = lower value 0.986 | locus YEL061C, strain CIN8 (second series), stronger effect = lower value 0.955 | locus YEL061C, strain CIN8, stronger effect = lower value 1 | locus YER015W, strain faa2, stronger effect = lower value 0.975 | locus YER016W, strain bim1, stronger effect = lower value 0.995 | locus YER110C, stronger effect = lower value 1.02 | locus YER111C, strain swi4, stronger effect = lower value 0.972 | locus YER155C, strain BEM2 (second series), stronger effect = lower value 0.977 | locus YER155C, strain BEM2, stronger effect = lower value 1 | locus YER167W, strain BCK2, stronger effect = lower value 1 | locus YFR010W, strain ubp6, stronger effect = lower value 0.986 | locus YGL078C, strain dbp3, stronger effect = lower value 1.01 | locus YGL086W, strain mad1, stronger effect = lower value 0.984 | locus YGL167C, strain pmr1, stronger effect = lower value 0.982 | locus YGL173C, strain kem1, stronger effect = lower value 1 | locus YGL227W, strain vid30, stronger effect = lower value 0.969 | locus YGL240W, strain doc1, stronger effect = lower value 0.969 | locus YGL248W, strain PDE1, stronger effect = lower value 0.995 | locus YGL253W, strain hxk2, stronger effect = lower value 0.987 | locus YGR135W, strain pre9, stronger effect = lower value 1.03 | locus YGR229C, strain SMI1, stronger effect = lower value 1.01 | locus YGR252W, strain gcn5, stronger effect = lower value 1.05 | locus YHR013C, strain ard1, stronger effect = lower value 0.967 | locus YHR027C, strain rpn1, stronger effect = lower value 0.983 | locus YHR030C, strain SLT2, stronger effect = lower value 1 and 0.961 | locus YHR079C, strain IRE1 (second series), stronger effect = lower value 1.01 | locus YHR079C, strain IRE1, stronger effect = lower value 0.966 | locus YHR094C, strain hxt1, stronger effect = lower value 1.01 | locus YHR129C, strain ARP1, stronger effect = lower value 0.992 | locus YHR142W, strain chs7, stronger effect = lower value 0.98 | locus YHR200W, strain rpn10, stronger effect = lower value 1.01 | locus YIL066C, strain RNR3, stronger effect = lower value 1 | locus YIL073C, strain SPO22, stronger effect = lower value 1.05 | locus YIL125W, strain kgd1, stronger effect = lower value 1.01 | locus YIR030C, strain dcg1, stronger effect = lower value 1.03 | locus YJL092W, strain hpr5, stronger effect = lower value 0.954 | locus YJL095W, strain BCK1 (second series), stronger effect = lower value 0.973 | locus YJL095W, strain BCK1, stronger effect = lower value 1.02 and 0.973 | locus YJL115W, strain asf1, stronger effect = lower value 0.945 | locus YJL129C, strain trk1, stronger effect = lower value 0.954 | locus YJL134W, strain LCB3, stronger effect = lower value 1 | locus YJL154C, strain vps35, stronger effect = lower value 0.97 | locus YJL164C, strain tpk1, stronger effect = lower value 0.97 | locus YJL166W, strain qcr8, stronger effect = lower value 0.981 | locus YJL168C, strain set2, stronger effect = lower value 1.01 | locus YJL187C, strain SWE1 (second series), stronger effect = lower value 1 | locus YJL187C, strain SWE1, stronger effect = lower value 0.989
